# Assay outcomes (PubChem BioAssay)
# MBNL1-CUG inh – blocks human MBNL1 binding to CUG repeat RNA; Potency, µM (doses to about 57.5 µM), for inactives: at the highest dose activity change, negative = inhibition, usual class: inhibitors; Q9NR56; 280,000 tested, 0.036% active; TR-FRET MBNL1-His/biotin-(CUG)12 binding, 665/545 ratio; active = well fitted inhibition curve with a large enough effect in the signal ratio, with a control signal flat, not every such curve was filed as active; inconclusive = small, poorly fitted or top-dose-only effect, or effect the other way, or a change in a side signal; inactive = no such curve, though single readings can be large or run the other way; the % refers to the signal ratio; also: potency is read from the fitted curve at half-maximal effect; % is scaled to controls: 0 for no effect and ±100 for the full control effect
#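 His-tagged MBNL1 binding to biotinylated (CUG)12 RNA was measured by TR-FRET using terbium anti-His antibody (0.055 ng/ul final) and streptavidin-XL665 (5 nM final). Compounds were titrated 92 nM to 58 uM; 60 min at room temperature.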
# hERG WT inh – KCNH2 (human, wildtype) channel inhibition; 340,000 tested, 0.37% active; U2OS, BacMam KCNH2, thallium flux FluxOr; stronger effect = lower value; Q12809; activity change, % at 1.84 µM;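 active = maximum activity change below -70%; inconclusive = maximum activity change between -70% and -50%; inactive = maximum activity change above -50%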; also: % is scaled to controls: 0 for no effect and ±100 for the full control effect
#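 U2OS cells transduced with wild-type KCNH2 virus are loaded with FluxOr dye for 45 min, and thallium flux is measured in kinetic reads before and after stimulation buffer. Rate constants are normalized to DMSO controls.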
# PLK1 PBD block – inhibitors of human PLK1 polo-box domain binding | Plk1 PBD binding of FITC phosphopeptide, fluorescence polarization | Potency, µM, for the others: max response, negative = inhibition, usual class: inhibitors | 360,000 tested, 2.8% active | AID 720504; also: potency is read from the fitted curve at half-maximal effect; series mostly up to about 57 µM; % is scaled to controls: 0 for no effect and ±100 for the full control effect; nearly all actives have a fitted effect of over 65% in size
# Target sequence (P53350 whole entry, looked up, the tested form may be a part): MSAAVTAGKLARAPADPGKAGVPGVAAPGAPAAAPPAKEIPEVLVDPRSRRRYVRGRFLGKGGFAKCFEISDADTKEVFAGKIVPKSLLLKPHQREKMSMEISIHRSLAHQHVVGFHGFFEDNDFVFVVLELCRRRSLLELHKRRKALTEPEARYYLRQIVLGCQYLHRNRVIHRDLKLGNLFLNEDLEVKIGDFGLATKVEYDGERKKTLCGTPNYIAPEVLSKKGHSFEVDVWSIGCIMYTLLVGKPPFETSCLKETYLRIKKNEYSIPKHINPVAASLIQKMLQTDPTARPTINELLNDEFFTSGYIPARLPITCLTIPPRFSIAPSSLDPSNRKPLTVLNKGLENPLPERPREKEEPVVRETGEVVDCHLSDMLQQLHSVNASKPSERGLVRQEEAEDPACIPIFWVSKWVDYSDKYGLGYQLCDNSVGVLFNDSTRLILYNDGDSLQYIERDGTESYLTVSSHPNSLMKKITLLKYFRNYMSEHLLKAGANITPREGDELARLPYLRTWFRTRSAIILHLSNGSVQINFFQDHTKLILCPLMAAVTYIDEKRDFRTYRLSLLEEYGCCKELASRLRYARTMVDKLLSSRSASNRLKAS
# VDR inhibitor – inhibitors of human vitamin D receptor. P11473. VDR-SRC2-3 peptide fluorescence polarization, 2 h. Potency, µM, inactives show max response, negative = inhibition, hits mostly inhibitors. 400,000 tested, 0.93% active. AID 504847; also: potency is read from the fitted curve at half-maximal effect; % is scaled to controls: 0 for no effect and ±100 for the full control effect
#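 Inhibition of the VDR/SRC2-3 peptide interaction is quantified by fluorescence polarization. Compounds (23 nl, pintool) incubate with the reagents for 2 hours at ambient room temperature.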
# CBFb RUNX1 block – CBF-beta/RUNX1 interaction disruption | Q01196+Q13951 | AlphaScreen CBFb-His/RUNX1-biotin binding, biochemical | Potency, µM (top dose mostly 59.8 µM), inactives show at the highest dose activity, negative = inhibition, usual class: inhibitors | 230,000 tested, under 10 active; also: % of control where 0% means no effect
#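 Proteins preincubated together for 20 min at RT before compound addition; 15 min later, nickel and streptavidin beads were added and left 90 min prior to AlphaScreen measurement.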
# KCNH2 3.1 block – blocks the human KCNH2 3.1 channel isoform; U2OS KCNH2 3.1, thallium flux FluxOr; stronger effect = lower value; activity change, % (tested at about 1.8 µM); 340,000 tested, 0.95% active; AID 720553;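 active = maximum activity change below -70%; inconclusive = maximum activity change from -70% to -50%; inactive = maximum activity change above -50%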;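 also: thallium influx rate constant from kinetic fluorescence after stimulation buffer; % is scaled to controls: 0 for no effect and ±100 for the full control effect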
#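 Thallium flux read-out: FluxOr dye with Red40 quencher in HBSS/HEPES, 45 min at RT. Rate constants from kinetic reads were normalized to positive and negative DMSO controls. Cells: U2OS virally expressing the 3.1 isoform.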
# Active calls of the source: *; ? = inconclusive; . = no result shown; [ ] = dose if it differs, or a comment. An excerpt weighted towards active compounds, which were near 3.8% of everything screened. Unless noted, calls follow the shape of the dose curve; as a rule, active = well fitted curve in the direction sought with a large enough effect; inconclusive = small, poorly fitted or top-dose-only effect, or another doubt; inactive = no such curve, though single readings can be large; an effect the other way counts as inactive or inconclusive.
SMILES,MBNL1-CUG inh,hERG WT inh,PLK1 PBD block,VDR inhibitor,CBFb RUNX1 block,KCNH2 3.1 block
Cc1ccc(N2C(=O)CC(SCC(=O)Nc3ccc(S(N)(=O)=O)cc3)C2=O)cc1 (stereo unspecified),-0.5%,-4.9,-11.8%,-5.9%,-8.0%,-2.1
CCCn1c(SCC(=O)Nc2cc(C)on2)n[nH]c1=O,.,7.2,-2.1%,-5.1%,.,13.1
CCOC(=O)c1cc(-c2ccccc2)sc1NC(=O)c1ccc(OC)c(OC)c1,-16.3%,3.7,4.74µM*,79.4µM*,9.8%,2.6
Cc1nn(-c2ccccc2)c2c1C(c1ccc([N+](=O)[O-])cc1)C(C#N)=C(N)O2 (stereo unspecified),?,4.3,?,?,-24.6%,-1.1
COc1cccc(Cc2nc3ccccc3nc2SCC(=O)N2CCCc3ccccc32)c1,.,.,.,10.8%,.,.
CCc1nc2nc(C)c(NS(=O)(=O)c3ccc(C)cc3)c(=O)n2[nH]1,.,.,.,6.4%,.,.
CC(C)CC(=O)NC(=S)Nc1ccc(S(=O)(=O)N2CCCC2)cc1,1.7%,-4.8,23.8µM*,-19.1%,-1.1%,7.6
COc1ccc(CCC(=O)NC2CC(=O)N(c3ccc(F)cc3)C2)cc1 (stereo unspecified),.,.,.,0.2%,.,.
Cc1cc(C)c(NC(=O)c2ccc3c(c2)NC(=O)C(C)S3)c(C)c1 (stereo unspecified),.,-1.1,-4.4%,-2.7%,.,-3.1
CC(C)(C)CC(C)(C)c1ccc(O)c(-n2nc3ccccc3n2)c1,.,.,.,-3.5%,.,.
COc1cc(C)ccc1OCCOc1cc(C)ccc1Cl,-0.8%,-6.9,23.8µM*,-5.8%,?,-5.6
CCCC(=O)Nc1ccc(Cl)c(NC(=O)CC)c1,-5.1%,9.7,26.7µM*,-27.7%,-1.7%,-14.4
CCCNC(=O)c1ccc2c(c1)N=C(C)c1c(C)ccc(C)c1S2,.,.,.,7.3%,.,.
O=S(=O)(c1ccc2[nH]c3c(c2c1)CCCC3)N1CCCCC1,2.3%,11.5,2.5%,89.1µM*,.,-1.0
CCOCCc1nnc(NC(=O)C2CCN(C(=O)c3ccco3)CC2)s1,-0.4%,-2.1,-15.6%,-17.7%,.,-8.0
COC(=O)NC(CCc1ccccc1)C(C(C)=O)C(=O)OC (stereo unspecified),.,.,.,-5.3%,7.2%,.
CC[C@]12c3[nH]c4cc(-c5ccco5)ccc4c3CCN1C(=O)[C@@H](CC(=O)NCCCOC)C[C@@H]2C(=O)N1CCN(C(=O)c2ccco2)CC1,.,8.3,21.2µM*,?,.,2.6
COc1cc(C(=O)N2CC(=O)Nc3ccc(C)cc3C2c2ccc(F)cc2)cc(OC)c1OC (stereo unspecified),.,.,.,5.9%,.,.
CC(=O)N1CCc2c(sc3c2c(=O)n(-c2ccccc2)c(=O)n3CC(=O)c2ccc(Cl)cc2)C1,.,.,.,-3.8%,.,.
COc1ccc(Nc2cnn(-c3nc4ccccc4s3)c(=O)c2Cl)cc1,.,-5.9,11.9µM*,?,?,-11.3
O=C(CN1CCCC1)Nc1ccc(F)cc1,?,-3.0,-7.7%,6.7%,0.0%,3.8
CC(C)=CCCC1(C)C=Cc2c(c(C)cc3c2[nH]c2ccccc23)O1 (stereo unspecified),.,.,.,1.8%,10.1%,.
CCc1ccc(C2CC(c3ccc(C)cc3)n3nc(N)nc3N2)cc1 (stereo unspecified),.,25.2,23.8µM*,?,.,-9.5
O=c1nc(SCc2c(F)cccc2Cl)nc(-c2ccccc2)[nH]1,-8.5%,-2.3,26.7µM*,-3.7%,5.4%,13.3
O=C(c1ccc2c(c1)OCCO2)C1CCN(C(=O)c2ccc(F)c(F)c2)CC1,-5.7%,-0.8,-12.8%,4.8%,1.2%,-1.9
CCN(CC)S(=O)(=O)c1cccc(C(=O)N2CC(O)CC2C(=O)OC)c1 (stereo unspecified),2.8%,2.3,29.9µM*,-11.4%,7.3%,3.5
O=C(/C=C/c1ccc(Cl)cc1)N1CCN(c2ccc(Cl)cc2[N+](=O)[O-])CC1,?,-133.3*,-2.3%,-4.6%,5.5%,-96.2*
COc1ccc(CNc2ncncc2-c2ccoc2)c(OC)c1,.,.,.,50.1µM*,.,.
